# PNC inhibitor: perinucleolar compartment assembly inhibition; PC3M PTB-GFP, PNC prevalence imaging, 16 h; stronger effect = lower value; AID 2417; 140,000 tested, 3.1% active; activity change (PNC), negative = inhibition, % at 10 µM;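 active means readout at or below -70, meaning at least 70% loss of cells showing the perinucleolar compartment, a nuclear body marking cancer cells; inconclusive means readout between -30 and a set limit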;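 further: plate controls were DMSO wells for no effect and camptothecin positive control wells for full effect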
#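 Compounds are pinned in duplicate onto adhered PC3M cells stably expressing GFP-tagged PTB and incubated 16 h at 37 C. Cells are then fixed, nuclei stained with Hoechst, and PNC-positive cells counted.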
# Lamin A splicing: modulators of lamin A splicing; HeLa LMNA splicing GFP/RFP minigene ratio, 48 h; Potency, µM (doses to about 46.1 µM), for the others: at the highest dose ratio change, negative = inhibition, actives largely listed as inhibitors; 200,000 tested, 0.01% active; AID 1487; active means well fitted inhibition curve with a large enough effect in the signal ratio, with a control signal flat, not every such curve was filed as active; inconclusive means small, poorly fitted or top-dose-only effect, or effect the other way, or a change in a side signal; the % refers to the signal ratio; further: potency means the concentration at half of the fitted maximal effect
#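 Read-out is the ratio of GFP to DsRed2 object intensity, acquired by 488 nm laser-scanning cytometry on HeLa lamin A-EGFP minigene reporter cells. Compound incubation 48 hrs at 37 °C in Opti-MEM with 2% FBS; DMSO 0.5% final.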
# HPGD block: blocks human HPGD enzyme activity. AID 894. Potency, µM, for inactives: at the top dose activity change, negative = inhibition, actives largely listed as inhibitors. 150,000 tested, 4.3% active. P15428. purified HPGD, NADH fluorescence kinetic, PGE2 substrate; further: potency means the concentration at half of the fitted maximal effect
# Target sequence (P15428 whole entry, looked up): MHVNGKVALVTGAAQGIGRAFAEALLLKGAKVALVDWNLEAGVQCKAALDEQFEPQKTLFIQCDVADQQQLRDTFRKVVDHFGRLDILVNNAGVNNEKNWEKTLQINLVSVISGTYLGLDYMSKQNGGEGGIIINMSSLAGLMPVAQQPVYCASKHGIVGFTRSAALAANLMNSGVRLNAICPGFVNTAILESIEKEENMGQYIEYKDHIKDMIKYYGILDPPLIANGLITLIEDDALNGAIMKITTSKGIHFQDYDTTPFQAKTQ
#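 NADH formation kinetics: reaction with 30 uM PGE2 and 1 mM NAD+ (final), 20 nM enzyme, Tris-HCl pH 8 with Tween 20, after 15 min compound preincubation at room temperature. Fluorescence change, last versus first of five reads.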
# ALDH1A1 block: inhibitors of human aldehyde dehydrogenase 1A1; P00352; AID 1030; Potency, µM (series often up to 75.3 µM), for inactives: at the highest dose activity, negative = inhibition, actives largely listed as inhibitors; Purified ALDH1A1, NADH fluorescence, propionaldehyde substrate; 220,000 tested, 7.3% active;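 further: potency means the concentration at half of the fitted maximal effect; plate controls were no enzyme wells and a reference inhibitor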
# ALOX12 inhib: 12-hLO (ALOX12) enzyme inhibition; Potency, µM (top dose mostly 57.1 µM), for the others: at the highest dose activity change, negative = inhibition, usual class: inhibitors; purified 12-hLO, xylenol orange hydroperoxide absorbance; 150,000 tested, 0.12% active; active means well fitted inhibition curve with a large enough effect; inconclusive means small, poorly fitted or top-dose-only effect; further: potency means the concentration at half of the fitted maximal effect; nearly all actives have a fitted effect of over 55% in size
#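 Hydroperoxide formation by human 12-lipoxygenase from 40 uM arachidonic acid was followed colorimetrically via ferric-xylenol orange complex, using the 573/405 nm absorbance ratio. Enzyme concentration was 150 nM, with 30 min reaction at room temperature.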
# Starred values were filed as active, the others as inactive; ? = inconclusive; / = no result shown; [ ] = dose if it differs, or a comment. In the library only some 10% were active in any assay of this set; here they are far more common. Unless noted, the call rests on the fitted dose curve; in most records, active means well fitted inhibition curve with a large enough effect (not every such curve was filed as active); inconclusive means small, poorly fitted or top-dose-only effect, or another doubt; inactive means no such curve, though single readings can be large or run the other way. Unless noted, on the % scale 0 is the no-effect control and ±100 the full control effect.
SMILES,PNC inhibitor,Lamin A splicing,HPGD block,ALDH1A1 block,ALOX12 inhib
CCOc1ccc(N2C(=O)CC(N)C2=O)cc1 (stereo not drawn),?,-10%,40µM*,1.1µM*,0%
COc1ccc(C2=CC(c3sccc3C)n3nnnc3N2)cc1 (stereo not drawn),69,-1%,-16%,2µM*,-10%
CCOC(=O)C(=O)C1=C(N2CCOCC2)/C(=C\c2ccc(F)cc2)CC1,-4,1%,-12%,13µM*,5%
O=C(NC1CCCCCCC1)C1c2ccccc2C(=O)N1Cc1cccs1 (stereo not drawn),24,-9%,-1%,0%,0%
Cc1ccc(CNC(=O)c2ccc(N3CCCC3)c(NC(=O)Nc3ccc(F)c(Cl)c3)c2)cc1,/,-4%[46 µM],/,/,/
Cc1ccc(S(=O)(=O)NCCc2ccccc2)cc1,20,-8%,-6%,-6%,-4%
O=c1[nH]cnc2c1sc(=S)n2-c1ccccc1,?,-10%,14µM*,10µM*,6%
CC1(C)Cc2c(C#N)c(SCC(=O)c3ccccc3)nc(N3CCOCC3)c2CS1,-22,-16%,-27%,13µM*,-3%
CCOc1ccc(NS(=O)(=O)c2ccc3c(c2)NC(=O)CCS3)cc1,/,-7%[46 µM],/,/,/
C=CC(C)(C)c1c2c(c(O)c3c(=O)c4ccc(O)c(O)c4oc13)C=CC(C)(C)O2,/,/,-9%,-2%,/
COc1ccc(N2C(=O)CCC(C(=O)N3CCCCC3)C2c2ccc(OC)c(OC)c2)cc1 (stereo not drawn),-7,-7%,-5%,1%,-3%
O=C(O/N=C\c1ccc(N2CCCCC2)c([N+](=O)[O-])c1)c1c(F)cccc1F,23,?,-20%,18µM*,6%
O=C(c1ccco1)N1CCN(C(=O)C2(S(=O)(=O)c3ccc(Cl)cc3)CC2)CC1,1,-6%,-8%,5%,0%
CC1(C)Cc2c(sc(NC(=O)c3ccco3)c2C(=O)O)CO1,-10,23%,-16%,?,-6%
N[C@@H](Cn1cc(I)c(=O)n(Cc2ccc(C(=O)O)cc2)c1=O)C(=O)O,/,/,0%,0%,-4%
CCn1c(SCC(=O)Nc2sc3c(c2C#N)CCC(C(C)(C)C)C3)nnc1-c1ccco1 (stereo not drawn),24,?,-23%,40µM*,3%
O=C(COC(=O)CCCN1C(=O)c2cccc3cccc(c23)C1=O)Nc1cccc(Br)c1,21,19%,?,?,-2%
CCOc1ccc(NC(=O)Cc2ccccc2)c([N+](=O)[O-])c1,?,-10%,-14%,12%,-1%
O=C(O)c1ccc(CSc2n[nH]c(-c3ccco3)n2)cc1,25,8%,2.8µM*,?,-7%
O=C1OC(/C=C/c2ccc(Cl)cc2Cl)=NC/1=C\c1cccs1,-27,-1%,-7%,3.2µM*,-5%
COc1ccc(OC)c(S(=O)(=O)N2CCN(c3c(C)cccc3C)CC2)c1,0,-11%,-5%,14µM*,-11%
COc1ccccc1CNC(=O)c1cc(S(=O)(=O)N2CCCCCC2)cn1C,/,-2%[46 µM],/,/,/
CCN(C(=O)CSc1nnc(-c2cc3occc3n2C)n1-c1ccccc1C)c1ccccc1,/,-10%[46 µM],/,/,/
N#Cc1c(/N=C/c2ccco2)sc2c1CCC2,38,-16%,-7%,-5%,-6%
Cc1ccc(S(=O)(=O)Nc2ccc(C(OC(=O)c3ccccc3[N+](=O)[O-])(C(F)(F)F)C(F)(F)F)cc2)cc1,-108*,?,-25%,?,-16%
CCNc1sc(C(=O)c2cccs2)c(N)c1-c1nc2ccccc2s1,40,-10%,-18%,?,-19%
O=C(COC(=O)Cc1c(Cl)cccc1Cl)NCCC1=CCCCC1,26,-1%,13µM*,-6%,-4%
CC(C)c1nn2c(=O)cc(COC(=O)c3cccc(NC(=O)c4ccccc4F)c3)nc2s1,/,-10%[46 µM],/,/,/
C=CC(C)(O)CC/C=C(\C)CCC=C(C)C (stereo not drawn),/,-3%,-5%,-6%,2%
Cc1ccc2oc(-c3ccccc3)c(C(=O)O)c(=O)c2c1,66,4%,14µM*,?,-5%

# High-throughput results: PubChem BioAssay, National Center for Advancing Translational Sciences (NCATS)
